High-throughput results as filed in PubChem.
Six1-Eya2 blk = inhibitors of human Six1/Eya2 interaction. 360,000 compounds, 0.56% hits. activity change, % (concentration not given with the values). AlphaScreen GST-Six1/His-Eya2 binding, biochemical; active compounds read low. Q15475+O00167; further: on the % scale 0 is the no-effect control and ±100 the full control effect
Target sequence (O00167 whole entry, looked up): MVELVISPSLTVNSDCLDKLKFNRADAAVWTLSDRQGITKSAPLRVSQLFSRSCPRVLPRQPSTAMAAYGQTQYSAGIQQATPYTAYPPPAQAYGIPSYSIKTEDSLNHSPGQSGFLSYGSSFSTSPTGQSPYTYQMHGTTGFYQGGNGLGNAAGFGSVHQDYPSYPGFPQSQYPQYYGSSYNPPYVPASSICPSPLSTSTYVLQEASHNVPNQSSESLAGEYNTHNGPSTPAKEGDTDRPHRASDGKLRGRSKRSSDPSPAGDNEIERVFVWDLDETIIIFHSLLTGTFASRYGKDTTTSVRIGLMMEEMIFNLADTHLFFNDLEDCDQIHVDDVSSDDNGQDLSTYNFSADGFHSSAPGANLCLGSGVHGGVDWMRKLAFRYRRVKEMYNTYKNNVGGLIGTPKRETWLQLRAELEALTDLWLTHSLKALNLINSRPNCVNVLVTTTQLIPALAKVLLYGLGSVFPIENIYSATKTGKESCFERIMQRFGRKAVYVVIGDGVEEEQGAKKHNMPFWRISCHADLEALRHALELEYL
Target sequence (Q15475 whole entry, looked up): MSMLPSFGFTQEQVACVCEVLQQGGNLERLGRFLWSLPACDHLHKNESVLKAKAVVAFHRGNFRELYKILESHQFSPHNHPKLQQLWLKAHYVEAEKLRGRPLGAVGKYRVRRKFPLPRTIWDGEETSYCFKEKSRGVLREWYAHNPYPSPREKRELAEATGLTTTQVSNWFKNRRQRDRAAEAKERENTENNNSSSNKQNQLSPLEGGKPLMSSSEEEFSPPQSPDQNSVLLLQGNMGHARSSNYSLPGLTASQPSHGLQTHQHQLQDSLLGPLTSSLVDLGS
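AlphaScreen with GST-Six1 and His-Eya2 (5X mix: 250 nM and 500 nM), glutathione donor and nickel acceptor beads; buffer 50 mM Tris pH 8.0, 300 mM NaCl, 1 mM TCEP; 1 h at 37 C in the dark.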
GRP78 ERSR act = inducers of ER stress response in human glioma cells; U87-MG GRP78 promoter luciferase reporter, 16 h; Potency, µM, without a hit: at the highest dose activation, usual class: activators; 420,000 compounds, 0.02% hits; AID 602332; active means well fitted curve in the direction sought with a large enough effect; inconclusive means small, poorly fitted or top-dose-only effect, or another doubt; inactive means no such curve, though single readings can be large; an effect the other way counts as inactive or inconclusive; further: potency means the concentration at half of the fitted maximal effect; series mostly up to about 76 µM; % of control where 0% means no effect; nearly all actives have a fitted effect of over 35% in size
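Stably transfected U87-MG human glioma cells carrying a GRP78-based luminescent sensor were seeded at 1000 cells/well, pin-dosed with compounds and incubated 16 h. Luciferase reagent was then added, and end-point luminescence was read after 10 min at room temperature.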
Eya2 phos inh = inhibitors of human Eya2 phosphatase activity; recombinant Eya2, OMFP fluorescence dephosphorylation (OMFP is methylfluorescein phosphate); Potency, µM (series often up to 76.9 µM), for inactives: top-dose activity, negative = inhibition, hits mostly inhibitors; 330,000 compounds, 0.006% hits; active means well fitted curve in the direction sought with a large enough effect; inconclusive means small, poorly fitted or top-dose-only effect, or another doubt; inactive means no such curve, though single readings can be large; an effect the other way counts as inactive or inconclusive; further: potency means the concentration at half of the fitted maximal effect; on the % scale 0 is the no-effect control and ±100 the full control effect
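Eya2 protein (added as 0.2 uM solution) was preincubated with compound for 10 min at ambient temperature in 50 mM HEPES pH 7.5, 50 mM NaCl, 5 uM MgCl2, 0.05% BSA, 1 mM DTT. OMFP (added at 50 uM) then reacted 10 min; fluorescence read at 485/525 nm.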
CtBP-E1A inh = inhibitors of CtBP/E1A interaction; AlphaScreen GST-E1A/His-CtBP binding, 1536-well; active compounds read low; activity change, % (concentration not given with the values); 340,000 compounds, 0.49% hits; further: on the % scale 0 is the no-effect control and ±100 the full control effect
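In 5 uL wells, 23 nL compound meets equimolar GST-E1A and His-CtBP (5X stock 125 nM each) for 2 h, 37 °C. Beads (5X, 50 ug/mL) then 1 h, 37 °C, dark.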
Active calls of the source: *; ? = inconclusive; . = no result given. In the library only some 0.58% were active in any assay of this set; here they are far more common. Unless noted, no stated cut-off is given here; in the data, active means activity change below about -65%; inconclusive means mostly about -30% to -63%; inactive means weaker than that.

SMILES	Six1-Eya2 blk	GRP78 ERSR act	Eya2 phos inh	CtBP-E1A inh
Cc1ccc(CN2C[C@@H](Sc3nc(C)cc(C)n3)C[C@H]2C(=O)N2CCN(c3ccccc3F)CC2)cc1	.	-5%	.	.
O=C(O)c1cccc(-n2cccc2/C=C2/NC(=O)N(c3ccc(Cl)cc3)C2=O)c1	-76*	1%	14%	?
COc1cc(=O)n2c(c1C(=O)NCc1ccco1)CCN(Cc1cccc(C(F)(F)F)c1)CC2	.	-5%	.	.
COc1cccc(NC(=O)CSc2nn3c(=O)c(C)nnc3s2)c1	-77*	0%	-14%	-99*
C=CCn1c(COc2ccc(Cl)cc2)nnc1SCC(=O)N/N=C/c1cccc(O)c1	-11	-1%	-3%	-6
O=C(NN1C(=O)/C(=C/C=C/c2ccco2)SC1=S)c1ccccc1O	-72*	-1%	0%	?
COc1ccc(OC)c(C(=O)N2CCOc3ccc(C(C)(O)CN(C)C)cc3C2)c1 (centres undefined)	.	-1%	.	.
O=C(NC(=S)NNC(=O)c1ccccc1O)c1ccco1	-91*	2%	0%	-7
C#CCN(Cc1nc(N2CCOCC2)c2ccc(Cl)cc2n1)Cc1ccco1	.	-2%	.	.
O=C(NC(=S)NNC(=O)c1ccccc1O)c1cccnc1	-90*	9%	2%	.
O=C([C@@H]1C[C@@H](Sc2nc3ccccc3[nH]2)CN1CC1CCCCC1)N1CCOCC1	.	-3%	.	.
Oc1ccc(Cc2ccccc2)c2cccnc12	-75*	-4%	.	-92*
COc1cc(/C=N/NC(=O)C2=NNC(=O)C2C)ccc1O (centres undefined)	-3	-2%	-10%	6
O=C1C(Nc2ccccc2)=C(N2CCCCC2)C(=O)c2ccccc21	15	-8%	-5%	21
CCN(CC)c1ccc2nc3ccccc3[n+](CC)c2c1	-67*	-10%	?	-75*
O=C(CN1Cc2ccccc2OC(c2ccsc2)C1)N1CCN(Cc2ccc3c(c2)OCO3)CC1 (centres undefined)	.	-3%	.	.
Nc1nc2ccc([N+](=O)[O-])c(N)c2s1	?	-6%	-5%	-72*
O=C(/C=C/c1ccc([N+](=O)[O-])cc1)OCC(=O)N1CCOCC1	5	-3%	-9%	-25
COc1cc(-c2cccc(OC)c2OC)cc2c1OCCN(Cc1cn[nH]c1-c1ccc(Cl)cc1)C2	.	-2%	.	.
Cc1ccn2c(Nc3ccccc3C)c(-c3ccccn3)nc2c1	-82*	-9%	-7%	-93*
Cc1cccc(Cn2cnc3c(cnn3C(C)(C)C)c2=O)c1	.	-4%	.	.
Cc1cc(N(C)N)nc(NC(=O)NS(=O)(=O)c2ccccc2Cl)n1	-74*	1%	1%	-94*
Oc1c(N=Nc2ccc(F)cc2)ccc2ccccc12	?	6%	4%	-76*
Cc1cnc(-n2ncc(C(=O)N[C@H]3CCCCNC3=O)c2C2CC2)nc1-c1cccs1	.	-6%	.	.
CCOC(=O)c1c2c3c(cccc3n(C)c1=O)C(=O)c1ccccc1-2	-69*	-1%	-12%	-83*
SMILES	Six1-Eya2 blk	GRP78 ERSR act	Eya2 phos inh	CtBP-E1A inh
O=C(Oc1c(CN2CCOCC2)cc(Cl)c2cccnc12)c1ccc(F)cc1	-91*	1%	-32%	-92*
COc1ccc(C(=O)Oc2c(CN3CCOCC3)cc(Cl)c3cccnc23)cc1	?	?	-22%	-65*
Cc1nnc(N/N=C/c2ccc([N+](=O)[O-])cc2)n1N	-68*	10%	-1%	?
CSc1ncccc1C(=O)N1CCN(S(=O)(=O)c2cc(C)ccc2C)CC1	-4	-4%	-7%	3
Cn1c(N/N=C/c2ccccc2)nc2sc3c(c2c1=O)CCC3	-71*	4%	0%	?
Cc1cnc2ccc(I)cc2c1/C=C/c1ccc(N(C)C)cc1	.	-5%	.	.
CN(C)c1ccc(NC(=O)c2ccc(COc3cccc(Cl)c3)o2)cc1	-72*	1%	-10%	?
C/C(=N\NC(=O)c1cc(-c2cccs2)nc2ccccc12)c1ccccn1	-82*	-6%	18%	-86*
COc1ccc(N=Nc2nc(-c3ccccc3)c(-c3ccccc3)[nH]2)cc1	-70*	-1%	-3%	2
NS(=O)(=O)c1cccc2c1c([N+](=O)[O-])cc1[nH]c(=O)c(=O)[nH]c12	.	2%	.	.
COc1ccc(C(=O)NC(=S)NNC(=O)c2ccccc2O)cc1	-92*	-2%	-16%	-12
COC(=O)c1c(OCc2cccnc2)cc(=O)n2c1CCN(Cc1cc3c(cc1Cl)OCO3)CC2	.	-6%	.	.
COCC(=O)Nc1cc(C(=O)N2CCN(c3ccc(Cl)cn3)CC2)c2c(c1)nc(C1CCC1)n2C	.	-3%	.	.
COc1cc(/C=N/NC(=O)Cn2nnc3ccccc32)ccc1O	-1	1%	-10%	.
Cc1cc(C(=O)N/N=C/c2cccc([N+](=O)[O-])c2O)n[nH]1	-91*	0%	-1%	.
COc1ccccc1N1CCN(c2nc(CNC(=O)c3cc(C)oc3C)nc3ccccc23)CC1	.	1%	.	.
Cc1ccc(C)c(S(=O)(=O)NCc2nc(N3CCCC3)c3cc(Cl)ccc3n2)c1	.	-4%	.	.
Cn1c(=O)c(C(=O)Nc2ncccc2O)c(O)c2ccccc21	-23	11%	56µM*	?
COc1ccccc1C(=O)N[C@@H]1c2ccccc2C2(CCN(Cc3nccs3)CC2)[C@H]1OC	.	-4%	.	.
C/C(=N\NC(=O)c1ccc(Cl)c(Cl)c1)c1ccccn1	?	-4%	5%	?
O=C(N/N=C/c1ccccn1)c1cc(-c2ccncc2)nc2ccccc12	-72*	-3%	-2%	-73*
Clc1ccccc1CN1CCC(Cc2ccccc2)CC1	5	-5%	1%	-4
CCN1CCCC1CNC(=O)c1cnn(-c2nccc(-c3cc4ccccc4o3)n2)c1C (centres undefined)	.	-2%	.	.
O=c1[nH]c(-c2ccccn2)nc(C(F)(F)F)c1Br	-76*	0%	3%	-83*
COC(=O)Cc1cc(=O)[nH]c(Nc2nc3ccccc3o2)n1	?	6%	-9%	-17
SMILES	Six1-Eya2 blk	GRP78 ERSR act	Eya2 phos inh	CtBP-E1A inh
COc1ccc(CNC(=O)Nc2nc(C(N)c3ccccc3)cs2)cc1 (centres undefined)	?	-4%	.	?
COc1cc(/C=C(\C#N)C(=O)NC(C)C)ccc1OCc1ccc(C(=O)O)cc1	-1	0%	7%	-73*
CCCC(=O)Nc1nc(C)c(-c2csc(Nc3cc(OC)ccc3OC)n2)s1	-18	-4%	-36%	-16
COc1ccc(C(=O)NNC(=S)NC(=O)c2cccc([N+](=O)[O-])c2)cc1	-6	3%	.	-5
COc1ccc(NC(=O)c2ccccn2)cc1OC	-3	0%	-8%	.
Cc1cc(=O)[nH]c(NN=Cc2cc(Br)ccc2O)n1	-89*	-2%	.	-94*
